Experimental data published in PubChem BioAssay AID1851 (National Center for Advancing Translational Sciences (NCATS), 2009).
The campaign covered roughly 16,000 compounds. About 5,800 (36%) were called active. Roughly 23% stayed inconclusive and do not appear here. Calls come from the whole dose curve; as a rule, active = well fitted curve in the direction sought with a large enough effect; inconclusive = small, poorly fitted or top-dose-only effect, or effect the other way; inactive = no such curve, though single readings can be large or run the other way. This is one part of the list.

These compounds were tested against Cytochrome P450 2C19 (Homo sapiens) (UniProt P33261) (assay: Cytochrome panel assay with activity outcomes). Conditions: recombinant CYP, pro-luciferin dealkylation, luminescence, p450-cyp2c19; series mostly up to 57.1 µM; activity, negative = inhibition: at the top concentration.
Sequence of Cytochrome P450 2C19 (Homo sapiens) (P33261 whole entry, looked up): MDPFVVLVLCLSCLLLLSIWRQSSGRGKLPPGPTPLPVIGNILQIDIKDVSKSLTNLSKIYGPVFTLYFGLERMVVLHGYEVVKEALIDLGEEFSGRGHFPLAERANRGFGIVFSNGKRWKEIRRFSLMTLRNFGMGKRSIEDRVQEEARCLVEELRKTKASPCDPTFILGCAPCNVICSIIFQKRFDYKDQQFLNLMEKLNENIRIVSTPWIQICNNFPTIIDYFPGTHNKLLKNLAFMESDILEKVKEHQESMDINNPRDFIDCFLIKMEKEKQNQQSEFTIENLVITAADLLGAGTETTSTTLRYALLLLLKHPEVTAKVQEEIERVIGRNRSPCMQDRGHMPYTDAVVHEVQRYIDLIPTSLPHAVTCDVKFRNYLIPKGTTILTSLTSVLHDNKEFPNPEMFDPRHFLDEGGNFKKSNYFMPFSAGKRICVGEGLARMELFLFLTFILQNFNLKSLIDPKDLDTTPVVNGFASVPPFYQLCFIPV
% is set by controls: 0 for no effect and ±100 for the full control effect.

Row | Compound | activity, negative = inhibition | AC50
1 | c1ccc2c(CC3NCCN3)cccc2c1 | 28.8% [at 11.4 µM] (inactive) | –
2 | O=C(O)c1cc2ccccc2c(S(=O)(=O)O)c1O | 23.2% [at 11.4 µM] (inactive) | –
3 | O=S(=O)(NCc1cc(-c2ccccc2Cl)no1)c1ccccc1 | – | 0.158 µM (active)
4 | c1ccc([P+](CC[P+](c2ccccc2)(c2ccccc2)c2ccccc2)(c2ccccc2)c2ccccc2)cc1 | -40.8% [at 11.4 µM] (inactive) | –
5 | O=C(CSCc1ccc(Cl)cc1)Nc1nccs1 | – | 2.51 µM (active)
6 | COC(=O)[C@@H]1CC[C@H](C)[C@@H](c2ccc(C)cc2)N1C(=O)c1ccc(/C=N\OC[C@@H](O)[C@H]2O[C@H]3OC(C)(C)O[C@H]3[C@@H]2O)cc1 | – | 0.631 µM (active)
7 | CCNc1ncc2nc(C)c(=O)n(C3CC3)c2n1 | -22.7% (inactive) | –
8 | CCOC(=O)NCc1ccc2c(c1)cc(C)n2C | – | 15.8 µM (active)
9 | CNC(=O)[C@@H]1O[C@@H](n2cnc3c(NCc4ccc(N)cc4)ncnc32)[C@@H](O)[C@H]1O | 20.5% (inactive) | –
10 | COC(=O)C/C=C\[C@@H](C)[C@@H]1C=C[C@H](OC(C)=O)[C@H](COC(C)=O)O1 | 16.3% [at 11.4 µM] (inactive) | –
11 | O=C(O)/C(=C\c1ccncc1)c1cccc2ccccc12 | – | 2.51 µM (active)
12 | CC(=O)NCCNc1ncnc2ccc(-c3ccc4c(c3)OCO4)cc12 | – | 6.31 µM (active)
13 | COc1ccc(C(=O)N2CCC[C@@]3(CCN(Cc4ccccc4)C3)C2)cc1 | -23.1% (inactive) | –
14 | COc1ccc(C(=O)NNC(=S)NC(=O)c2ccco2)cc1 | -61.5% (inactive) | –
15 | COc1cccc(C(=O)Nc2cc(C(F)(F)F)ccc2Cl)c1 | – | 7.08 µM (active)
16 | c1ccc(CCN2CCN=C2Cc2ccccc2)cc1 | 7.77% [at 11.4 µM] (inactive) | –
17 | COc1ccccc1-c1nnc(SCc2nc3ccccc3s2)n1C | – | 2.24 µM (active)
18 | Cc1ccc(S(=O)(=O)N=Nc2c(O)[nH]c3cc(O)c(C(=O)O)cc23)cc1 | 38.4% [at 11.4 µM] (inactive) | –
19 | CCS(=O)(=O)N1CCC(C(=O)NCCCN2CCCC2)CC1 | -1.56% (inactive) | –
20 | COC(=O)CSC1=C(C#N)C(c2cccc(F)c2)CC(=O)N1 (configuration not stated) | – | 11.2 µM (active)
21 | COc1cccc(Nc2ncc3nc(C)c(=O)n(C4CC4)c3n2)c1 | -10.3% (inactive) | –
22 | C#CCCCO/N=C1/C[C@@H](O)[C@@H](O)[C@@H]2[C@@H]3C(=O)N([C@@H](C)c4ccccc4)C(=O)[C@H]3CC[C@H]12 | -27.2% [at 11.4 µM] (inactive) | –
23 | CN(Cc1ccco1)c1nc(-c2cccc(C#N)c2)nc2ccccc12 | – | 15.8 µM (active)
24 | Cc1ccccc1C(=O)c1cccn1CC(=O)NCc1ccco1 | – | 11.2 µM (active)
25 | COc1ccc(NC(=O)N2CC[C@@]3(CCCN(C(=O)c4cnccn4)C3)C2)cc1 | 17.4% (inactive) | –

Row | Compound | activity, negative = inhibition | AC50
26 | O=C(Nc1cccc(NC(=O)c2ccc(-c3cccc(Br)c3)o2)c1)c1ccco1 | – | 2.51 µM (active)
27 | CCOC(=O)c1c2c(n3ccccc13)C(=O)c1ccccc1C2=O | 0.385% [at 11.4 µM] (inactive) | –
28 | Cc1ccc(C(=O)C2=C(O)C(=O)N(CCCn3ccnc3)C2c2ccc(OC(C)C)cc2)o1 (configuration not stated) | – | 14.1 µM (active)
29 | Cc1ccc(C(=N)c2ccccc2Cc2cccc3ccccc23)c2ccccc12 | – | 1.26 µM (active)
30 | COc1ccc(-n2c(=O)c(-c3ccc(F)c(F)c3)nc3cncnc32)cc1 | -25.4% (inactive) | –
31 | COc1ccccc1C(=O)NN1C(=O)C2C3C=CC(O3)C2C1=O (configuration not stated) | 9.47% (inactive) | –
32 | O=S(=O)(c1ccccc1)N1CCCC1c1nc2ccccc2s1 (configuration not stated) | – | 4.47 µM (active)
33 | CC(Sc1nnc(C(C)N(C)C)n1-c1ccc(Cl)cc1)C(=O)Nc1ccc2c(c1)OCO2 (configuration not stated) | – | 22.4 µM (active)
34 | C=CCc1cccc(C2Nc3ccccc3C(=O)N2O)c1O (configuration not stated) | – | 1.58 µM (active)
35 | CCCC(=O)Nc1nc(-c2ccc3c(c2)CCN3S(C)(=O)=O)cs1 | -24.4% (inactive) | –
36 | O=S(=O)(c1cccc2nsnc12)N1CCCC1 | – | 0.891 µM (active)
37 | Cc1cc2c(nc1C)CCCN2CC(O)CN1CCCc2nc(C)c(C)cc21 | 6.93% [at 11.4 µM] (inactive) | –
38 | O=C(O)/C=C\C(=O)Nc1cccc2c1-c1ccccc1C2=O | 28.6% [at 11.4 µM] (inactive) | –
39 | CCC(C)(C)n1nnnc1C(c1ccc(C)cc1)N1CCC(C)CC1 (configuration not stated) | – | 14.1 µM (active)
40 | CCOc1ccccc1NC(=O)CN1CCC(NC(=O)c2ccccc2)CC1 | – | 1 µM (active)
41 | C[C@H](C[C@H](N)C(=O)O)C(=O)O | -19.8% (inactive) | –
42 | COc1ccc(NC(=O)C23CC4CC(C2)CC(n2cnc(Br)n2)(C4)C3)c(C)c1 | -20.6% (inactive) | –
43 | CCOC(=O)c1c(-c2cccc(C)c2)csc1NC(=O)c1c(-c2ccccc2)noc1C | -30% (inactive) | –
44 | Cc1cccc(OC2(c3ccccc3)OC(=O)c3ccccc32)c1C (configuration not stated) | – | 2.51 µM (active)
45 | COc1ccccc1CNc1ncncc1-c1cccnc1 | – | 10 µM (active)
46 | CC(C)CO/N=C1/C[C@@H](O)[C@@H](O)[C@@H]2[C@@H]3C(=O)N([C@@H](C)c4ccccc4)C(=O)[C@H]3CC[C@H]12 | -12.9% [at 11.4 µM] (inactive) | –
47 | CCCCOC(OCCCC)[C@H](O)CSc1ccc2ccccc2c1 | – | 3.16 µM (active)
48 | CCCc1c(OCCCOc2ccc(OCC(=O)O)cc2)ccc(C(C)=O)c1O | -37.6% (inactive) | –
49 | O=C(CCNc1cccc(Cl)c1)c1cccs1 | – | 3.98 µM (active)
50 | CC1CCCC(n2c(=S)[nH]c3ccccc3c2=O)C1C (configuration not stated) | – | 0.1 µM (active)

Row | Compound | activity, negative = inhibition | AC50
51 | COc1cccc(Nc2ncc3ncc(=O)n(CCC#N)c3n2)c1 | -23.9% (inactive) | –
52 | CC(=O)OCCCN1c2ccccc2Nc2nnc(-c3ccccc3)cc21 | – | 7.08 µM (active)
53 | Cc1noc(C)c1-c1ccc2ncnc(N(C)Cc3ccco3)c2c1 | – | 5.01 µM (active)
54 | N#Cc1ccccc1NC(=O)Nc1cccs1 | 13% (inactive) | –
55 | NC(=O)/C(=C\c1ccncc1)c1cccc2ccccc12 | – | 2.51 µM (active)
56 | CCOc1[nH]n(-c2ccc(Cl)cc2)c(=O)c1C=Nc1ccc(O)cc1 | -6.82% (inactive) | –
57 | O=C(N/N=C/c1cc([N+](=O)[O-])ccc1N1CCNCC1)c1ccc([N+](=O)[O-])cc1 | -15.8% (inactive) | –
58 | CCCCCOC(=O)c1c(N)n(CCOC)c2nc3ccccc3nc12 | – | 14.1 µM (active)
59 | COC(=O)[C@@]1(Cc2ccccc2)[C@H]2c3cc(C(=O)N4CCCC4)n(Cc4ccccn4)c3C[C@H]2CN1C(=O)c1ccccc1 | – | 10 µM (active)
60 | CC(C)c1ccc(CNc2cc(N3CCCC3)ccc2[N+](=O)[O-])cc1 | – | 1.78 µM (active)
61 | Cn1cc(/C=C2/SC(=O)N(CC(=O)Nc3ccc4c(c3)OCO4)C2=O)c2ccccc21 | – | 0.794 µM (active)
62 | COC(=O)c1sccc1-c1ccc(C(=O)Nc2cccc(Cl)c2)o1 | – | 3.16 µM (active)
63 | CCCSc1nc(C)cc(C)c1S(=O)(=O)c1ccccc1C | – | 2.24 µM (active)
64 | Fc1ccc(Cn2c(SCc3ccc(F)c(C(F)(F)F)c3)nnc2C(F)(F)F)cc1 | – | 2.82 µM (active)
65 | O=S(=O)(c1ccccc1S(=O)(=O)N1CCCCC1)N1CCCCC1 | – | 22.4 µM (active)
66 | COC(=O)[C@@H]1[C@@H]2C[C@H]3c4[nH]c5cc(OC)ccc5c4CCN3C[C@@H]2C[C@H](OC(=O)c2cc(OC)c(OC)c(OC)c2)[C@H]1OC | -17.8% [at 25.6 µM] (inactive) | –
67 | C/C(=N\N1CCN(C2c3ccccc3-c3ccccc32)CC1)c1ccncc1 | – | 3.16 µM (active)
68 | COc1cc(Br)c(C(C)NC(=O)c2cccc(Br)c2)cc1OC (configuration not stated) | – | 2.24 µM (active)
69 | FC(F)(F)c1ccccc1-c1nc(N2CCOCC2)c2ccccc2n1 | – | 15.8 µM (active)
70 | O=S(=O)(O)c1ccc2c(N=Nc3cccc4ccccc34)c(O)c(S(=O)(=O)O)cc2c1 | 13.7% [at 11.4 µM] (inactive) | –
71 | CCOC(=O)N1CCN(C(=O)CSCc2nc(-c3ccccc3F)oc2C)CC1 | – | 31.6 µM (active)
72 | O=C(c1cccc(F)c1)N1CCC2(CC1)CCN(c1cccc(-c3ccccc3)c1)CC2 | -26.8% (inactive) | –
73 | O=C(N[C@@H](c1ccccc1)[C@@H]1C[C@H]1C(=O)NCc1ccccn1)OCc1ccccc1 | – | 7.94 µM (active)
74 | Cc1cc(=O)c2c(O)c(O)ccc2o1 | -24.3% (inactive) | –
75 | O=C1NCC2=C1C(c1ccc(Br)cc1)Nc1ccccc1N2 (configuration not stated) | – | 8.91 µM (active)

Row | Compound | activity, negative = inhibition | AC50
76 | NC(=O)N/N=C\c1ccc([N+](=O)[O-])o1 | -7.91% [at 25.6 µM] (inactive) | –
77 | C/C(N)=C(/C#N)C(=O)CSc1nnc(COc2cc(C)ccc2C)o1 | – | 3.55 µM (active)
78 | Cc1cc(C)cc(-n2nnnc2SCC(=O)Nc2nc(-c3ccc(Cl)cc3)cs2)c1 | – | 3.55 µM (active)
79 | CCc1cccc2c(-c3ccccc3)c3c(nc12)OCC3 | – | 7.94 µM (active)
80 | Cc1ccccc1NC1=NC(=S)N(c2ccccc2)C12CCOC(C)(C)C2 (configuration not stated) | -25.6% (inactive) | –
81 | O=C(CN1CCN(CC(=O)Nc2ccccc2Cl)CC1)Nc1ccc2c(c1)OCCO2 | – | 0.891 µM (active)
82 | CC(=O)/C(=N\N=C(N)N)c1ccccc1 | 102% [at 11.4 µM] (inactive) | –
83 | CCCn1cnc2c(SCc3ccc(Cl)cc3)nc(N)nc21 | – | 0.501 µM (active)
84 | CC(C)C(=O)Cc1ccc2ccccc2n1 | 6.88% [at 11.4 µM] (inactive) | –
85 | COc1ccc(NC(=O)N2CC3(CCN(S(=O)(=O)c4ccccc4)CC3)C2)cc1 | -20.5% (inactive) | –
86 | CCOc1ccc(-c2nnn(CC(=O)Nc3cc(OC)ccc3OC)n2)cc1OCC | – | 5.62 µM (active)
87 | O=C1C2C3C=CC(C2C(=O)N1CN1CCOCC1)C1C2C(=O)N(CN4CCOCC4)C(=O)C2C31 (configuration not stated) | 22.1% [at 11.4 µM] (inactive) | –
88 | COc1ccccc1NC(=O)Cn1cncc1-c1ccc([N+](=O)[O-])cc1 | -18.7% (inactive) | –
89 | O=C1[C@H]2[C@H]3[C@H](O)[C@H](O)C/C(=N/OC[C@@H](O)COCc4ccco4)[C@@H]3CC[C@@H]2C(=O)N1C1CCCCC1 | 9.78% [at 11.4 µM] (inactive) | –
90 | Cn1c(=O)c(CCc2ccccc2)nc2cnc(Nc3ccccc3)nc21 | – | 15.8 µM (active)
91 | CC(=O)[C@H]([C@@H](c1ccccc1)N1CCOCC1)N1CCOCC1 | 7.37% [at 11.4 µM] (inactive) | –
92 | COc1ccc(-c2nc(-c3ccccc3)c(-c3cc([N+](=O)[O-])ccc3C)[nH]2)cc1O | – | 8.91 µM (active)
93 | C[C@@]1(CCOCc2ccccc2)NC(=O)NC1=O | 0.432% [at 11.4 µM] (inactive) | –
94 | CNc1cc(OC)c(C(=O)N[C@@H]2CCN(Cc3ccccc3)[C@H]2C)cc1Cl | -10.1% (inactive) | –
95 | CCCn1c(N)c(C(=O)CSc2nc(C)cs2)c(=O)n(C)c1=O | – | 10 µM (active)
96 | COc1ccc(-c2nnc(SCc3cccc(C)c3)n2N)cc1 | – | 2.51 µM (active)
97 | CN(C)c1ccc(/C=C2/C(=O)Nc3ccccc32)cc1 | -24.9% (inactive) | –
